Measured values from PubChem BioAssay AID720596 (The Scripps Research Institute Molecular Screening Center, 2013).
Where “and” joins values, the source holds several entries; their conditions need not be identical. Identical values can stand only once. In all, about 370,000 compounds went through this assay and about 1,600 (0.43%) were called active. Shown is part of a subset that was picked to be rich in actives. A number with no mark means an inactive call. Cut-off read from the data, not from the text of the source: active = inhibition above about 24%; inactive = the rest.

These compounds were tested against Major prion protein (Homo sapiens) (UniProt P04156) (assay: inhibitors of human cell surface prion protein PrPC, primary screen, cell-based, TR-FRET (AID 720596; note: 0% = median of the test wells and 100% = reference compound wells)). Details: TR-FRET read-out, at 13.8 µM, hits give high values.

Structure (SMILES)	inhibition
O=C(Nc1ccc(S(=O)(=O)N2CCOCC2)cc1)c1ccc2ncsc2c1	0.06%
CCC(C)[C@@H](C(=O)OC)N(CCc1cn(Cc2ccccc2)nn1)S(=O)(=O)c1ccccc1Br (stereo partly drawn)	2.07%
O=C(COC(=O)c1cnccn1)Nc1ccc(Cl)cc1C(F)(F)F	5.86%
CCN(CC(=O)NCc1cccs1)C(=O)/C=C/c1ccc(C)cc1	-4.17%
Cc1ccc(NC(=O)C(=O)NCC2CCN(C(=O)c3cccc([N+](=O)[O-])c3)CC2)cc1	-5.67%
CCCC[C@H]1C2CC(OC(=O)NCc3ccccc3)C(C2)[C@H]2CCCCN21 (stereo partly drawn)	-9.6%
COc1ccc(/C=C/CN2CCCC(C(=O)c3cc(F)ccc3F)C2)cc1 (stereo not drawn)	3.26%
COC(=O)C(c1ccccc1)N1CCCCCC1 (stereo not drawn)	-4.88%
O=C(CCCNS(=O)(=O)c1cccc2nsnc12)NCCN1CCN(c2ccccc2F)CC1	-22.9%
O=C(Nc1ccc(Cl)cc1)c1cc2nc(C3CC3)cc(C(F)(F)F)n2n1	-1.38%
Cc1cccc(NC(=O)c2cc3c(C)nn(-c4ccccc4)c3s2)c1	-2.71%
Clc1ccc(-c2cc(COc3ccccc3)no2)cc1Cl	-6.65%
CCC(C)NC(=O)c1nn(C)c(=O)c2ccccc12 (stereo not drawn)	-2.76%
CO[C@H]([C@H](C)/C=C/N(C)C=O)[C@@H](C)C(=O)CC[C@H](C)[C@H](O)[C@H](C)[C@H]1OC(=O)/C=C/C(C)=C/[C@H](O)[C@H](OC)C[C@@H]2C=CC[C@@H](C[C@H](OC)[C@@]3(CO3)[C@@H](OC)C[C@@H](OC)[C@@H]1C)O2	38% (active)
CCc1nc2ccc(C(=O)NCCNC(C)=O)cn2c1N(CC)Cc1cccc(Br)c1	1.46%
C=CCOc1cccc(C2C(C(=O)c3ccc(C)o3)=C(O)C(=O)N2CCN2CCOCC2)c1 (stereo not drawn)	-10.8%
O=C(/C=C/c1cccc([N+](=O)[O-])c1)OCC(=O)N1CCOCC1	-2.76%
CCCc1nc(SCC(=O)Nc2ccc(S(=O)(=O)N(C)C)cc2)c2ccccc2n1	52.8% (active)
CCc1c(C)nc2cc(-c3cccs3)[nH]n2c1=O	37.9% (active)
CCc1ccc(OCC(=O)N(Cc2ccccc2)C2CCS(=O)(=O)C2)cc1 (stereo not drawn)	7.58%
CCN(CC)c1ccc(C(=O)NNC(=O)CCc2nc3ccccc3c(=O)[nH]2)cc1	1.99%
Cc1ccc(Cl)cc1N1CCN(C(=O)c2cccc3c(=O)c(C)c(-c4ccccc4)oc23)CC1	3.53%

Structure (SMILES)	inhibition
O=C(NC1CCCC1)C1c2ccccc2OCC(=O)N1CC(F)(F)F (stereo not drawn)	1.68%
CC(=O)N1c2ccc(S(=O)(=O)N3CCCC(C(=O)Nc4ccc(C)cc4C)C3)cc2CC1C (stereo not drawn)	6.63%
Cc1ccc(C)c2[nH]c(=O)c(CCNC(=O)c3cccs3)cc12	1.05%
CC(=O)N1CCCc2cc(S(=O)(=O)N3CCCC(C(=O)N4CCN(c5cccc(Cl)c5)CC4)C3)ccc21 (stereo not drawn)	40.4% (active)
O=C(c1ccc(-c2ccccc2)cc1)C1CCCN(C(=O)c2cncs2)C1 (stereo not drawn)	6.46%
CCN(Cc1ccncc1)C(=S)Nc1ccccc1C	0.38%
CC(C)(C)NC(=O)NC(=O)COC(=O)C1(C)CC1(Cl)Cl (stereo not drawn)	-0.21%
CCc1nnc(NC(=O)CSc2nnc(COc3ccc(C#N)cc3)n2-c2ccccc2)s1	0.08%
CC(C)n1c(=S)[nH]c2cc(C(F)(F)F)ccc21	-2.04%
CCCCCCCC(=O)NC(Nc1ccccc1OC)C(Cl)(Cl)Cl (stereo not drawn)	1.28%
COc1ccc(C(=O)Nc2nc(-c3ccc(S(=O)(=O)N4CCOCC4)cc3)cs2)cc1	27.2% (active)
Nc1[nH]c(C(=O)c2ccc(Br)cc2)c(-c2ccc3c(c2)OCO3)c1C(=O)NCCc1c[nH]c2ccccc12	-5.16%
Nc1nc(NC(=O)/C=C/c2ccc(F)cc2)nn1-c1ccccc1	-4.74%
CCOc1ccc(C(CC(=O)O)n2cnnn2)cc1OC (stereo not drawn)	-3.65%
O=C(N/C(=C\c1ccc(F)cc1)C(=O)N1CCCCCC1)c1ccccc1	-7.9%
Cc1noc(C)c1NC(=O)Nc1ccc2c(c1)C(=O)N([C@H](C)CO)C[C@H](C)[C@@H](CN(C)S(=O)(=O)c1cn(C)cn1)O2	3.79%
Cc1nnc(SCC(=O)NCc2cccs2)[nH]c1=O	0.4%
C=CCC[C@@H](CCCCC)OC(=O)/C=C/[C@@H](O)[C@H](O)C[C@H](O)CC=C	-5.85%
CCCCn1c(SCc2ncc(-c3ccccc3)o2)nc2cc(S(N)(=O)=O)ccc21	2.37%
CCOC(=O)C1CCN(C(=O)C2CCCN(S(=O)(=O)c3ccc(OC)c(Cl)c3)C2)CC1 (stereo not drawn)	-3.34%
CC(C)Cn1c(N2CCN(C(=O)/C=C/c3ccccc3)CC2)nc2ccccc21	-10.9%
CCCCNc1c(-c2cccc(Sc3ccc(OC)cc3)c2)nc2ccccn12	24.6% (active)

Structure (SMILES)	inhibition
c1ccc(CCC2=NCCn3cccc32)cc1	-4.1% and -18.3%
CN(C)S(=O)(=O)c1ccc(NC(=O)COC(=O)c2n[nH]c3ccccc23)cc1	0.47%
COc1cccc(NC(=S)C(C#N)=C2N(C)c3ccccc3N2C)c1	-1.55%
CC1(C)CC(N2CCN(C(c3ccccc3)c3ccccc3)CC2)=CC(=[N+]2CCCCC2)C1	24.4% (active)
CN(Cc1c(F)cccc1Cl)S(=O)(=O)c1cccs1	-6.92%
CCCCC(CC)CNCc1cccn1CCN1CCOCC1 (stereo not drawn)	-0.03%
CCOC(=O)c1c(-c2ccccc2)oc2ccc(OC(=O)N(C)C)cc12	-3.58%
CCOC(=O)N1CCN(C(=O)c2ccccc2N(Cc2ccccc2)S(=O)(=O)c2ccc(OC)cc2)CC1	9.59%
COC(=O)c1ccc(CSc2ccc(S(=O)(=O)N3CCCCC3)cn2)cc1	0.66%
O=C(Nc1ccc([N+](=O)[O-])cc1)C1CC12CCC2 (stereo not drawn)	3.59%
N#C/C=C1\Sc2ccccc2C(=O)N1CC(=O)N1CCN(S(=O)(=O)c2ccccc2)CC1	59.8% (active)
COc1ncnc2c1ncn2CCCNCCN1CCOCC1	-1.3%
Cc1sc2c(c1C)c(=O)n(-c1ccccc1)c1nncn21	-3.5%
CN(C)C(=O)c1nc2ccc(Cl)cn2c1CNCc1cccc(OC(F)(F)F)c1	-9.54%
CCCCC(=O)NC(c1ccc(OC)c(OC)c1)c1ccc2cccnc2c1O (stereo not drawn)	28.6% (active)
COc1cccc(C(=O)N2CCCC(CCC(=O)NCc3ccc(F)c(F)c3)C2)c1 (stereo not drawn)	1.57%
O=C(Nc1ccccc1)N1CCN(Cc2nc3ccccc3c(=O)[nH]2)CC1	-8.21%
O=C(CCCOc1ccccc1)Nc1cccc(C(=O)O)c1	2.69%
CCOc1ccccc1OCCCNCc1ccccc1	-4%
COc1ccc(-c2cc(C(F)(F)F)nc(S(C)(=O)=O)n2)cc1OC	43.6% (active)
CCN1CCN(C(=O)C2CCCN(S(=O)(=O)c3ccc(OC)c(OC)c3)C2)CC1 (stereo not drawn)	-1.58%
Cc1cccc(NC(=O)c2nc(S(=O)(=O)Cc3ccccc3)ncc2Cl)c1	70.4% (active)

Structure (SMILES)	inhibition
Fc1ccc2[nH]c3c(N4CCSCC4)ncnc3c2c1	40.8% (active)
Cc1nnc(NC(=O)CSc2nc(C3CCCCC3)nc3ccccc23)s1	2.15%
COc1ccc2c(Cl)c(-c3nnco3)sc2c1	24.9% (active)
COC(=O)c1ccc2nc(-c3cccc(Br)c3)c(Cc3ccc(OC)cc3C)n2c1	-3.29%
CCn1c(SCC(=O)Nc2nc(C)cs2)nnc1C(C)NC(=O)c1ccccc1 (stereo not drawn)	-3.46%
O=C(Nc1ccc(C2CC2(Cl)Cl)cc1)c1cccc([N+](=O)[O-])c1 (stereo not drawn)	25.6% (active)
O=C(COC(=O)c1cccc(Cl)c1Cl)NC1CCCCCC1	4.24%
Cc1ccc(S(=O)(=O)N2CCOCC2)cc1NC(=O)c1ccncc1	7.08%
CN1/C(=C\C=C2\N=C(c3ccc(F)cc3)OC2=O)C(C)(C)c2ccccc21	9.17%
CC1(c2ccc3ccccc3c2)NC(=O)NC1=O (stereo not drawn)	9.52%
CCOC(=O)C1=CCC(c2ccc(F)cc2)N(S(=O)(=O)c2ccc(C)cc2)C1 (stereo not drawn)	0.96%
Cn1cnc(S(=O)(=O)N2C[C@@H](O)COC[C@@H]3O[C@H](CC(=O)NC4CCC4)CC[C@H]32)c1	9.27%
O=C(CN1CCCSc2ccccc21)N1CCN(S(=O)(=O)c2cccc(F)c2)CC1	-1.47%
CCN(CC(=O)NCc1ccc(F)cc1)S(=O)(=O)c1ccc(Cl)s1	-0.88%
CN1/C(=C\C(=O)c2oc3ccccc3c2N)C(C)(C)c2ccccc21	51.8% (active)
COc1ccc(Cn2cccc(NC(=O)Nc3ccc(C#N)cc3)c2=O)cc1	4.26%
O=C(Nc1nnc([C@H]2C[C@H](O)[C@@H](CO)O2)s1)c1cccc(Cl)c1	-5.24%
Cc1c(Br)c([N+](=O)[O-])nn1C(C)C(=O)Nc1nccs1 (stereo not drawn)	-4.47%
Cc1ccc(NS(=O)(=O)c2cccs2)cc1S(=O)(=O)N1CCCCCC1	2.21%
Cc1cc2ccccc2n1CCNC(=O)COc1ccc2ccccc2c1	45.2% (active)
COc1ccc(C)cc1NC(=O)CSc1nnc2ccc(-c3ccccn3)nn12	-1.48%
C=CCn1c(=S)[nH]c2scc(-c3ccco3)c2c1=O	4.26%
